# The entries come from a sample that favours hits as a whole.
# RmlCD inh mix: inhibitors of RmlC and RmlD coupled enzymes; 110,000 compounds, 0.39% hits; AID 1532; inhibition, % at 5.5 µM; RmlC/RmlD coupled enzyme inhibition, 384-well mixture HTS; in the data active means inhibition above about 30%, passing the limit was not always enough; inconclusive means no clear call, values can overlap the other calls
# HIV RNase H inh: inhibitors of HIV-1 reverse transcriptase RNase H. 65,000 compounds, 1.9% hits. RT-RNase H RNA/DNA duplex cleavage, fluorescence. AID 565. P04585. inhibition, % at 10 µM; in the data active means inhibition above about 50%
# RmlCD artifact: RmlC/RmlD fluorescence artifact, counter-screen; shares compounds with RmlCD inh mix; RmlC/RmlD assay fluorescence artifact counter-screen; calls only; 360 compounds, 96% hits; call rule not given here;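 further: compound alone with no enzyme and no substrates present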
# Active calls of the source: *; i = inactive; ? = inconclusive; / = no result shown; + = active, no number.
SMILES,RmlCD inh mix,HIV RNase H inh,RmlCD artifact
COc1ccc(-c2cc(C(F)(F)F)n3nc(N)nc3n2)cc1,75*,/,+
CCOC(=O)c1c(N)n(CCN2CCCCC2)c2nc3ccccc3nc12,38*,2,+
O=C(NCc1ccccc1)c1c(O)c2cccc3c2n(c1=O)CCC3,-11,-35,/
COc1ccc(-c2cc(C(F)(F)F)n3ncc(C(=O)NCC4CCCO4)c3n2)cc1 (stereo unspecified),36*,4,+
Brc1ccc(-c2cn3cccnc3n2)cc1,45*,-10,+
Cc1cc(C)nc(-n2nc(C)cc2NC(=O)c2cccc(S(=O)(=O)N3CCCCC3)c2)n1,7,/,/
COc1ccc(C[C@H]2COC(=O)[C@@H]2Cc2ccc(OC3OC(CO)C(O)C(O)C3O)c(OC)c2)cc1OC (stereo partly specified),-6,/,/
C=C1CCC(C)C(C)(CCC2=CCOC2=O)C/C=C\C=C/1C(=O)O (stereo unspecified),4,/,/
CCCCC(=O)Nc1cc(OC)c(NC(=O)C2CCCCC2)cc1OC,-11,/,/
C=CCNC(=O)NC(=O)COC(=O)/C(C#N)=C/c1cc(C)n(CCC(C)C)c1C,30*,/,+
O=C(NCc1cccnc1)c1cn(CCc2ccccc2)nn1,4,-3,/
CC(=O)Oc1ccc2c(C)cc(=O)[nH]c2c1,64*,1,+
Clc1ccc(-c2cn3cccnc3n2)cc1,40*,/,+
CNC(=O)c1cc2c(s1)-c1ccccc1CC2,/,/,+
CCC1(C)N(O)C(C)(C)C(c2ccc(F)cc2)=[N+]1[O-] (stereo unspecified),-12,/,/
COc1ccc(-c2cc3nc[nH]c(=O)c3s2)cc1,51*,/,+
Cc1nn(C(=O)c2ccco2)c(C)c1CN1C(=O)c2ccccc2C1=O,8,-19,/
CC(=O)Nc1cc(S(=O)(=O)Nc2ccccc2C)c(C)cc1C,3,/,/
CCOC(=O)N1CCC(N2C(=O)c3ccccc3C2=O)CC1,1,3,/
N#Cc1c(C(F)(F)F)cc(-c2ccccc2)[nH]c1=O,28,/,/
COc1cc2c(cc1OC)-c1cc(OCc3cccnc3)nc(=O)n1CC2,115*,-9,+
Cn1c(=O)c2c(nc(NCC3CCCO3)n2Cc2cccc(Br)c2)n(C)c1=O (stereo unspecified),2,/,/
Nc1c(C(=O)NCCN2CCOCC2)c2nc3ccccc3nc2n1Cc1ccco1,37*,-18,+
CC(=O)Nc1c(Cl)n(C(C)=O)c2ccccc12,30,-6,/
Cc1ccc2oc(=O)c3cnn(CC(=O)NC4CCN(Cc5ccccc5)CC4)c3c2c1,-5,-12,/
SMILES,RmlCD inh mix,HIV RNase H inh,RmlCD artifact
COc1ccc(SC[C@H](CC(C)C)N2CCN(CCc3ccccc3)CCC2=O)cc1,4,/,/
CCOC(=O)C1CCCN(C(=O)Cn2cnc3c2c(=O)n(C)c(=O)n3C)C1 (stereo unspecified),8,-8,/
CCOC(=O)c1c(-c2cccs2)csc1NC(=O)CC(C)C,-19,/,/
Cc1nnc2sc(-c3cc4ccccc4o3)nn12,/,-5,/
O=C(c1ccc(CNc2c(N3CCCC3)c(=O)c2=O)cc1)N1CCc2ccccc2C1,15,-9,/
Cc1ccccc1-c1c(C)oc2cc(O)ccc2c1=O,38*,-6,+
Cc1ccc(NC(=O)NNc2cccc(Cl)n2)cc1,1,/,/
O=Nc1c(O)n(Cc2ccc(Cl)c(Cl)c2)c2ccccc12,-5,/,/
O=C(O)c1ccc(-c2nc3ccccc3[nH]2)cc1,/,/,i
Cc1cc(NC(=O)CSc2nc3ccccc3s2)no1,-12,/,/
COc1ccc(NC(=O)c2oc3ccccc3c2NC(=O)COc2ccccc2OC)c(OC)c1,104*,22,+
COCc1n[nH]c(=S)n1-c1cccc2ccccc12,2,4,/
COC(=O)CN1C(=O)C(O)(CC(=O)c2ccccc2)c2ccccc21 (stereo unspecified),/,19,/
COc1cc2cc(CN(Cc3ccc4c(c3)OCO4)C(=O)c3ccco3)c(=O)[nH]c2cc1OC,46*,/,+
CC[C@@H](NS(=O)(=O)c1ccc(C)cc1)C(=O)Oc1ccc2c3c(c(=O)oc2c1)CCC3,/,/,+
CCCc1cc(=O)oc2c(CN3CCCC3)c(O)ccc12,99*,-13,+
O=C1c2ccccc2C(=O)N1Cc1nc2ccccc2c(=O)n1CCCn1ccnc1,-15,-10,/
CCC1(C)Cc2c(sc3c2c(=O)n(C)c2nnc(SCC(=O)c4ccc(Cl)cc4)n32)CO1 (stereo unspecified),/,13,/
CCN1CC(CCN2CCOCC2)C(c2ccccc2)(c2ccccc2)C1=O (stereo unspecified),-10,/,/
CCCCc1cc(=O)oc2c(CN3CCCC3)c(O)ccc12,?,3,/
COc1ccc2[nH]c(=O)c(CN(Cc3nnnn3Cc3ccco3)C3CCCCC3)cc2c1,31,33,/
CN(C(=O)c1ccncc1)c1nnc(-c2cccnc2)s1,/,-7,/
COC(=O)c1cc(=O)nc2sc(-c3cccs3)nn12,39*,2,+
Cc1cc(=O)oc2cc(O)ccc12,84*,/,+
COc1cccc(CNCc2ccc(SC)cc2)c1OC,-12,/,/
SMILES,RmlCD inh mix,HIV RNase H inh,RmlCD artifact
CCn1c(CSc2nc3ccccc3s2)nnc1SCC(=O)c1ccc(O)c(O)c1,-6,/,/
CCn1c(CNC(=O)Cc2ccc(OC)cc2)nnc1SCC(=O)Nc1nccs1,-5,3,/
Brc1ccc(-c2noc3c2-c2nc(-c4ccccc4)sc2CC3)cc1,-1,/,/
COc1ccc(C)cc1NC(=O)c1cnc2scc(C)n2c1=O,47*,-9,+
CS(=O)(=O)N(Cc1ccccc1)c1ccc(C(=O)N2CCc3ccccc3C2)cc1,-30,/,/
CCCNC(=O)c1c(N)n(-c2cc(OC)cc(OC)c2)c2nc3ccccc3nc12,-29,3,/
CCOC(=O)c1oc2c(CN3CCN(C)CC3)c(O)ccc2c(=O)c1-c1ccccc1OC,9,-6,/
CC1=C(C#N)C(c2cccnc2)C2=C(CCCC2=O)N1 (stereo unspecified),32*,/,+
O=C(c1cccs1)N(Cc1ccccn1)Cc1ccco1,-4,-2,/
Cc1cc(C)c(C)c(S(=O)(=O)ON2C(=O)c3ccccc3C2=O)c1C,114*,/,+
O=c1c2c([nH]c3ccc(Br)cc13)CCCC2,-29,-2,/
C=CCn1c(SCC(=O)NC(=O)NC2CCCC2)nnc1C1CCCCC1,4,-4,/
CC(C)(C)C1CCc2c(sc(NC(=O)c3ccco3)c2C(N)=O)C1 (stereo unspecified),64*,/,+
CN(C(=O)c1ccc(C#N)cc1)c1nnc(-c2ccccn2)s1,40*,/,i
O=c1oc2cc(O)ccc2c2c1CCCC2,126*,-28,+
C=C1CCN(c2ccc(C(=O)NCCC)cc2[N+](=O)[O-])CC1,8,/,/
CCOc1cc(C2C(C(=O)OCC(C)C)=C(C)N=C3SCCC(=O)N32)ccc1OC(C)=O (stereo unspecified),3,-5,/
O=C(c1ccc(F)cc1)n1c(NCc2ccccc2)n[nH]c1=S,/,/,i
Cc1ccc(C(=O)Nc2cc(C)c(OCC(=O)N3CCOCC3)c(C)c2)cc1,8,/,/
CC1(C)CC2CC(C)(CN2C(=O)c2cc(-c3ccccc3O)on2)C1 (stereo unspecified),-12,9,/
N#Cc1ccc(-n2nccc2-c2cnc3n(c2=O)CCS3)cc1,10,/,/
COc1ccc(N(CC(=O)NC(C)(C)C)S(=O)(=O)c2ccccc2)cc1OC,-5,4,/

# Assay outcomes (PubChem)
